The nature of assay [1]: qHTS profiling of the MIPE4 collection as inhibitors of Plasmodium falciparum (DD2) proliferation (Rep 2) (AID 743346; call rule not given here). Conditions: P. falciparum Dd2 in erythrocytes, SYBR Green DNA, 72 h; at 28.5 µM unless noted. Put shortly:
(§1)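 Parasite DNA was quantified by SYBR Green I fluorescence (ex 485, em 535 nm) after overnight lysis in saponin/Triton buffer at room temperature. Cultures at 0.3% parasitemia and 2.5% hematocrit were first exposed to compound for 72 h at 37 C; signals were normalised to artemisinin (0.29 uM) and vehicle wells.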
Background: In qHTS, concentration-response curves come from the screen itself.

The nature of assay [2]: qHTS profiling of the MIPE4 collection as inhibitors of Plasmodium falciparum (HB3) proliferation (AID 743347; call rule not given here;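 also: plate controls were DMSO vehicle wells for no effect and artemisinin wells for full effect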). The conditions noted are these: P. falciparum HB3 in erythrocytes, SYBR Green DNA, 72 h; at 28.5 µM unless noted. Put shortly:
as §1

Assay [3] in a line: High-throughput drug toxicity screening in the BPDCN cell line Cal-1 (AID 1224825; call rule not given here). The conditions noted are these: Cal-1 BPDCN cell viability, qHTS; at 45.8 µM (top of the series) unless noted. Put shortly: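 Percent activity derived from CellTiter-Glo luminescence, scaling DMSO to 100% and 9.2 uM final bortezomib to 0%. BPDCN Cal-1 cells (500/well, RPMI plus 10% FBS) incubated with compounds 48 hours at 37C before reading.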

A short description of assay [4]: qHTS assay for measurement of the activity of small molecule inhibitors on Zika virus induced Caspase-3 activity in human iPSC derived neural progenitor cells (hNPCs) (AID 1224857). Also: % of control where 0% means no effect; nearly all actives have a fitted effect of over 65% in size. Put shortly:
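Percent inhibition of virus-induced caspase-3/7 luminescence (Caspase-Glo), scaled between uninfected cells and Zika-infected cells. hNPCs received compound 1 hr before ZIKV at 2 FFU/cell, with 6 hours infection at 37 C.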

Assay [5] can be described thus: qHTS assay for measurement of the activity of small molecule inhibitors on Zika virus induced Caspase-3 activity in human astrocytoma cells (AID 1224859).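 Also: plate controls were ZIKV-infected untreated cells for no effect and uninfected cells for full effect.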 The procedure, abridged: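 Luminescent caspase-3/7 read-out (30 min reagent, room temperature) in human SNB-19 cells infected 6 h with ZIKV (2 FFU/cell) after 1 h compound pre-incubation; Data were normalised to uninfected and infected wells.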

Assay [6] in a line: qHTS Screen of the MIPE 4.0 Collection Against Ewings Sarcoma (RDES) (AID 1259252). Also: nearly all actives have a fitted effect of over 35% in size. Also: potency is read from the fitted curve at half-maximal effect. The procedure, abridged:
(§2)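 Cells plated in serum-containing RPMI (5% FBS) and treated with compound dilutions for 48 h. Readout luminescent viability; normalization relied on vehicle (no inhibition) and media-only columns (full inhibition).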

Assay [7] is described as follows: qHTS Screen of the MIPE 4.0 Collection Against Ewings Sarcoma (TC71) (AID 1259253). Also: nearly all actives have a fitted effect of over 40% in size. Also: potency is read from the fitted curve at half-maximal effect. Put shortly: as §2
A short description of assay [8]: qHTS Screen of the MIPE 4.0 Collection Against Ewings Sarcoma (EW8) (AID 1259255). Also: nearly all actives have a fitted effect of over 35% in size. Also: potency is read from the fitted curve at half-maximal effect.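 As to viability: 100% = DMSO-treated cells and 0% = medium-only wells without cells.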 Put shortly: as §2
Assay [9] in a line: qHTS assay to identify small molecule inhibitors of chordoma cells - UCH-2 (AID 1259356). Also: % is scaled to controls: 0 for no effect and ±100 for the full control effect.
A short description of assay [10]: P-glycoprotein substrates identified in KB-8-5-11 adenocarcinoma cell line, qHTS therapeutic library screen (AID 1346987). Also: nearly all actives have a fitted effect of over 65% in size. Also: potency is read from the fitted curve at half-maximal effect. The procedure, abridged:
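In this qHTS, P-gp-rich KB-8-5-11 cells received library compounds across a concentration range. Viability was quantified by luminescence after 72 h at 37 degree C.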

Assay [11] can be described thus: qHTS assay to identify small molecule inhibitors of chordoma cells - UCH-1 (AID 1259355). Also: nearly all actives have a fitted effect of over 55% in size. Also: potency is read from the fitted curve at half-maximal effect. The procedure, abridged:
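800 cells/well, overnight attach; compounds pinned at 15 concs, then auranofin/camptothecin/doxorubicin/rubitecan/topotecan combo added; 48hr 37 C, 5% CO2; CellTiter-Glo, 30min RT, luminescence.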

Assay [12] can be described thus: qHTS Screen of the MIPE 4.0 Collection Against Ewings Sarcoma (TC32) (AID 1259256). Also: nearly all actives have a fitted effect of over 45% in size. Also: potency is read from the fitted curve at half-maximal effect. Put shortly: as §2
Assay [13] in a line: Identifying Small Molecule Inhibitors of Pancreatic Cancer Stem Cells (A2780, Spheroid) (AID 1259357).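 Also: spheroids pre-formed over 14 days in stem cell medium on hydrogel; compound exposure lasted 48 h before the ATP luminescence read; 100% = DMSO treated cells and 0% = wells without cells.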 The conditions noted are these: Potency: A2780 spheroid viability. The procedure, abridged:
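Luminescent ATP readout (CellTiter-Glo) quantifies surviving cells after a 48 h drug incubation. Normalization uses DMSO wells as no inhibition and media-only wells as full inhibition; bortezomib served as positive control.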

Assay [14] in a line: Identifying Small Molecule Inhibitors of Pancreatic Cancer Stem Cells (A278, Adherent) (AID 1259361).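 Also: viability read after 48 h compound exposure; nearly all actives have a fitted effect of over 35% in size.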 The procedure, abridged: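 Pre-formed 14-day tumor spheroids or adherent cells dosed and incubated 48 h, 37C, 5% CO2. Viability assessed by CellTiter-Glo.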
Assay [15] is described as follows: P-glycoprotein substrates identified in KB-3-1 adenocarcinoma cell line, qHTS therapeutic library screen (AID 1346986). Also: nearly all actives have a fitted effect of over 60% in size. The conditions noted are these: KB-3-1 parental cells viability, CellTiter-Glo, 72 h; at 44.5 µM (top of the series). Put shortly:
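Dose-response cytotoxicity, KB-3-1 vs P-gp-high KB-8-5-11, no colchicine in assay medium. Read: CellTiter-Glo at 72 h.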

Where “and” joins values, the source holds several entries; their conditions need not be identical. Identical values can stand only once. Records with an inconclusive call do not appear. Calls of active or inactive are those of the source. Unless noted, calls follow the shape of the dose curve; as a rule, active = well fitted curve in the direction sought with a large enough effect; inconclusive = small, poorly fitted or top-dose-only effect, or another doubt; inactive = no such curve, though single readings can be large; an effect the other way counts as inactive or inconclusive.

Take `Nc1nc(N)nc(-c2cc(Cl)ccc2Cl)n1`: the parasite growth, % of control (lower = inhibition) in assay [1] worked out at 128%. Moreover, the growth, % of control in assay [2] worked out at 97.7%. Besides, the viability (% of control) in assay [3] came out at 98%. Moreover, the Potency entry in assay [4], in assay [5], in assay [6], in assay [7], in [8] and in assay [9] was “inactive” each time. The Potency entry in assay [10] was “inactive”.

As to `Nc1nc(N)c2nc(CNc3ccc(C(=O)NC(CCC(=O)O)C(=O)O)cc3)cnc2n1` (stereo not drawn), in assay [1], the parasite growth, % of control (lower = inhibition) was 21%. Also, the growth, % of control in assay [2] was found to be 23.4%. Also, the viability (% of control) in [3] was determined as 9.27%. Besides, the Potency result in assay [4], in assay [5] and in assay [11] was “inactive” throughout. Besides, the figures for the Potency in [6], in assay [7] and in [10] were 0.0166 µM (active), 0.0132 µM (active) and 37.2 nM (active), respectively.

As to `N[C@@H](C(=O)N[C@@H]1C(=O)N2C(C(=O)O)=C(Cl)CS[C@H]12)c1ccccc1`, the parasite growth, % of control (lower = inhibition) in [1] was 115%. This molecule yielded a growth, % of control in assay [2] of 97.6%. For the same molecule, the viability (% of control) in [3] was determined as 108%. Also, the Potency result in assay [4], in [5], in assay [7], in assay [8], in assay [12] and in [11] was “inactive” in each case. The Potency result in assay [9] and in [10] was “inactive” each time.

With `OC(Cn1cncn1)(Cn1cncn1)c1ccc(F)cc1F`, the viability (% of control) in assay [3] worked out at 114%. Further, the Potency result in assay [4], in assay [5], in assay [6], in [7], in assay [8] and in assay [12] was “inactive” in each case. Also, the Potency result in assay [9] and in [10] was “inactive” in each case.

On to `COc1cc2c(Nc3ccc(Br)cc3F)ncnc2cc1OCC1CCN(C)CC1`, for which the parasite growth, % of control (lower = inhibition) in assay [1] was found to be 12.4%. This molecule yielded a growth, % of control in [2] of 3.4%. Moreover, the viability (% of control) in assay [3] is 5.58%. The Potency entry in [4], in assay [5], in assay [13] and in assay [10] was “inactive” each time. Moreover, the Potency was 16.6 µM (active) in [6], 5.9 µM (active) in assay [7] and 5.26 µM (active) in assay [8]. The IC50 (viability decrease) in [14] was 18.7 µM (active).

Take `C1CCC(C(CC2CCCCN2)C2CCCCC2)CC1` (stereo not drawn): the parasite growth, % of control (lower = inhibition) in assay [1] amounted to 7.73%. This molecule also yielded a growth, % of control in [2] of 1.94%. Further, the viability (% of control) in assay [3] was determined as 5.18%. The Potency result in assay [4] and in assay [5] was “inactive” throughout. The Potency in assay [6] was 23.5 µM (active); in assay [7], 13.2 µM (active); in [8], 13.2 µM (active); in assay [12], 16.6 µM (active); in [11], 31.6 µM (active); in assay [10], 5.17 µM (active) and 16.6 µM (active).

On to `O=C(O)C1CCCN(CCC=C(c2ccccc2)c2ccccc2)C1` (stereo not drawn), for which the parasite growth, % of control (lower = inhibition) in assay [1] was determined as 72.1%. Moreover, the growth, % of control in [2] was determined as 101%. The viability (% of control) in assay [3] stood at 127%. Moreover, the Potency result in assay [4], in assay [5] and in [10] was “inactive” throughout. Besides, the Potency in assay [6] was 11.8 µM (active); in [7], 9.35 µM (active); in assay [8] it was 13.2 µM (active).

Consider `CC(=O)[C@H]1CC[C@H]2[C@@H]3CC=C4C[C@@H](O)CC[C@]4(C)[C@H]3CC[C@]12C`, for which the parasite growth, % of control (lower = inhibition) in assay [1] worked out at 85.3%. Moreover, the growth, % of control in assay [2] was determined as 65.7%. Also, in assay [3], the viability (% of control) is 107%. Besides, the Potency entry in assay [4], in assay [5], in [6], in assay [7], in assay [8] and in [9] was “inactive” in each case. Besides, the Potency entry in assay [10] was “inactive”.

Take `O=C(N[C@H](CO)[C@H](O)c1ccc([N+](=O)[O-])cc1)C(Cl)Cl`: the parasite growth, % of control (lower = inhibition) in assay [1] stood at 83.1%. For the same molecule, the growth, % of control in assay [2] was determined as 105%. For the same molecule, in assay [3], the viability (% of control) came to 116%. Also, the Potency entry in assay [5], in assay [6], in assay [7], in [8], in [12] and in [11] was “inactive” in each case. Also, the Potency entry in assay [9] and in assay [10] was “inactive” each time. The outcome in assay [15] was inactive.

Consider `COc1cnc(NS(=O)(=O)c2ccc(N)cc2)nc1`, for which the parasite growth, % of control (lower = inhibition) in [1] turned out to be 79.9%. The molecule further displayed a growth, % of control in assay [2] of 58.8%. Also, the viability (% of control) in [3] was 21.6%. In addition, the Potency result in [4], in assay [5], in assay [6], in assay [7], in assay [8] and in assay [9] was “inactive” throughout. The Potency entry in assay [10] was “inactive”. The result in [15] was inactive.

The record behind these values is PubChem BioAssay (NCATS).
